Bioassay records deposited in PubChem by National Center for Advancing Translational Sciences (NCATS).
The list is not random: actives were taken first. Their share in the collection is about 7.3%.
FLuc modulator = firefly luciferase modulation, counter-screen for miR-21 project | Potency, µM (top dose mostly 57.5 µM), without a hit: at the highest dose activity change, negative = inhibition, hits mostly inhibitors | actives 6.9% (n = 360,000) | purified FLuc, Km substrates, luminescence inhibition;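 note: plate controls were vehicle for no effect and reference inhibitor for full effect; nearly all actives have a fitted effect of over 55% in size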
Target sequence (P08659 whole entry, looked up): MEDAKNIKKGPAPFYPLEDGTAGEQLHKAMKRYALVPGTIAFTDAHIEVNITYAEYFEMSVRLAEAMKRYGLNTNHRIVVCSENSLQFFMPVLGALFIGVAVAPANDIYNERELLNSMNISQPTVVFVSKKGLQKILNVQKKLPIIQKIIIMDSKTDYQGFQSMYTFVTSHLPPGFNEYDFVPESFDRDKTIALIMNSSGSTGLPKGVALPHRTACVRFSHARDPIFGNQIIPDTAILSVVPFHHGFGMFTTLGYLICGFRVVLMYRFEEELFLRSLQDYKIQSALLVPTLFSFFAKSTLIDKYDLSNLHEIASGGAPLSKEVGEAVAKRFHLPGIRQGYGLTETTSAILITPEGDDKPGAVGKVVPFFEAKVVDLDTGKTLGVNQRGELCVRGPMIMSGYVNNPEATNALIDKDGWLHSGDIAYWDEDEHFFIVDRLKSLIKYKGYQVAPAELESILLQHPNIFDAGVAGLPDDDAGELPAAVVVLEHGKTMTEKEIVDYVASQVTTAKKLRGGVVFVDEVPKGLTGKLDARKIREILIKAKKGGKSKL
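Biochemical qHTS of compounds, final roughly 60 µM downward over six points, against 10 nM purified firefly luciferase using Km concentrations of substrates (10 uM D-luciferin, 10 uM ATP) in Tris acetate pH 7.5 buffer; luminescence output.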
Rab9 prom act = Rab9 promoter activation; Huh7 Rab9 promoter-luciferase reporter, luminescence, 24 h; Potency, µM (top dose mostly 9.22 µM), inactives show at the highest dose activation, negative = inhibition, actives largely listed as activators; actives 2.8% (n = 320,000); note: % of control where 0% means no effect; nearly all actives have a fitted effect of over 60% in size
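Measured in stably transfected Huh7 cells bearing a Rab9 promoter–luciferase construct: 24 h compound treatment at 37 °C, followed by luminescence detection.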
ELG1 genotox = induces genotoxicity in HEK293T cells with luciferase-tagged ELG1 | actives 1.3% (n = 330,000) | Potency, µM (top dose mostly 46 µM), without a hit: at the top dose activity change, positive = activation, usual class: activators | HEK293T ELG1-luciferase reporter, luminescence, 16 h | AID 504466; note: % of control where 0% means no effect; nearly all actives have a fitted effect of over 60% in size
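Quantitative HTS format in 1536-well plates. HEK293T ELG1-luciferase reporter cells receive test compound and are incubated 16 hr at 37 °C, 5% CO2; ONE-Glo added, 30 min room temperature, then luminescence read.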
SMN2 splice up = enhancers of SMN2 splice variant expression; HEK293 SMN2-luciferase splicing reporter, luminescence, 30-36 h; Potency, µM (titrated, usually from 46.1 µM), for inactives: at the top dose activity change, positive = activation, most hits filed as activators; actives 2.8% (n = 210,000); AID 1458; note: % of control where 0% means no effect; nearly all actives have a fitted effect of over 55% in size
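HEK293 cells carry an SMN2 minigene-luciferase reporter in which exon 7 inclusion puts luciferase in frame. Cells were seeded at 2000 cells/well, attached for 10-12 hours, then exposed to compounds for 30-36 hours at 37C before ONE-Glo luminescence.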
NPC1 promoter act = activators of NPC1 promoter. Huh7 NPC1 promoter luciferase reporter, 24 h. Potency, µM (doses to about 9.22 µM), for the others: at the top dose activation, usual class: activators. actives 2.4% (n = 320,000). AID 485313; note: % of control where 0% means no effect; nearly all actives have a fitted effect of over 60% in size
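Stable NPC1-promoter luciferase Huh7 line; cpd (DMSO) 24 h, 37 °C, 5% CO2; Amplite luciferase reagent 10 min RT; luminescence readout. qHTS format.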
KinaseGlo FLuc = counter-screen: inhibitors of Kinase-Glo firefly luciferase; Q27757; Kinase-Glo luciferase, ATP luminescence, 8 min; Potency, µM (highest dose often 38.3 µM), inactives show top-dose activity change, negative = inhibition, hits mostly inhibitors; actives 0.28% (n = 200,000); AID 1379; note: % is set by controls: 0 for no effect and ±100 for the full control effect; nearly all actives have a fitted effect of over 60% in size
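Kinase-Glo luciferase light output from ATP and luciferin was measured with 10 uM ATP, within the enzyme's linear range. Buffer: 50 mM imidazole pH 7.2, 50 mM KCl, 7 mM MgCl2, 0.01% Tween 20, 0.05% BSA; luminescence read after 8 min at ambient temperature.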
* = called active by the depositor; u = inconclusive; x = no result given; [ ] = dose if it differs, or a comment. Calls come from the whole dose curve; as a rule, active = well fitted curve in the direction sought with a large enough effect; inconclusive = small, poorly fitted or top-dose-only effect, or another doubt; inactive = no such curve, though single readings can be large; an effect the other way counts as inactive or inconclusive. Potency is the fitted concentration of half-maximal effect.

SMILES	FLuc modulator	Rab9 prom act	ELG1 genotox	SMN2 splice up	NPC1 promoter act	KinaseGlo FLuc
Cc1nnc(SCc2cnc(-c3ccc(C(C)C)cc3)s2)n1C	0.301µM*	2µM*	u	u	1.58µM*	-1.6%
Cc1ccc(N(C)S(=O)(=O)c2cccc(C(=O)Nc3nc4ccccc4[nH]3)c2)cc1	-17.7%	-3.7%	-5.2%	-57.0%	8.4%	-1.5%
CCN(CC)C(=O)c1sc(NC(=O)c2c(OC)cccc2OC)c(C#N)c1C	-16.1%	-1.2%	0.0%	14.9%	-0.2%	-2.7%
O=C(CC1N=C2c3ccccc3N=C(SCC(=O)Nc3ccccc3F)N2C1=O)NCc1ccc2c(c1)OCO2 (configuration not stated)	-10.7%	x	x	4.9%	x	x
C=N[C@H](C(=O)N[C@@H]1C(=O)N2[C@@H]1SC(C)(C)[C@@H]2C(=O)O)c1ccccc1	x	x	x	-8.2%[20.6 µM]	x	1.0%[17.1 µM]
Cc1ccc(Cl)cc1NC(=O)Nc1cccc(OCc2cc(=O)n3ccccc3n2)c1	-7.0%	x	x	x	x	x
Cn1nnnc1SCCCNCc1ccccc1OCc1ccc(F)cc1	-5.6%	x	x	x	x	x
O=C(Nc1cccnc1)c1cc(-c2ccc(Cl)cc2Cl)on1	0.379µM*	u	u	x	3.98µM*	x
CCCCNc1ncnc2c1cnn2-c1ccc(C)cc1C	-19.5%	-7.4%	14.3%	-27.9%	-0.7%	1.1%
CCn1c(/C=C/c2c(C)[nH]c3ccccc23)nc2ccccc2c1=O	-2.7%	9.5%	7.0%	-5.8%[1.84 µM]	-1.8%	-4.0%
COC1=C(Nc2ccc(O)cc2)C(=O)c2ccccc2C1=O	u	2.8%	1.2%	-18.0%	12.8%	-16.9%
O=C(NCCc1c[nH]c2ccccc12)c1cnc2sccn2c1=O	15.1µM*	4.47µM*	8.2µM*	14.1µM*	3.55µM*	-2.7%
CC(=O)Nc1ccc(C(=O)COC(=O)C2CC2)c(F)c1	5.36µM*	24.3%	u	x	u	x
COc1ccc(/C(N)=N/OC(=O)CCC2CCCC2)cc1	5.3%	9.4%	-0.9%	x	0.7%	x
COc1ccc(NC(=O)C2CCCN(S(=O)(=O)c3ccc(F)cc3)C2)cc1 (configuration not stated)	4.9%	x	x	-3.7%	x	x
Fc1cccc(-c2cc3nc4c(c(N5CCC6(CC5)OCCO6)n3n2)CCCC4)c1	15.1µM*	-0.2%	u	10.7%	-1.4%	1.3%
O=c1oc2ccccc2c(N2CCN(c3ccccc3F)CC2)c1CN1CCCC1	-0.8%	x	x	6.9%	x	x
C/C(=N\NC(N)=O)c1ccc(-n2ccnc2)cc1	-1.4%	1.4%	5.7%	-2.7%	-4.6%	-0.3%
CC(=O)c1ccc(S(=O)(=O)Nc2cccc(-c3ccc(N4CCCC4)nn3)c2)cc1	9.53µM*	x	x	x	x	x
Nc1nc(Nc2ccccc2)nc2ccccc12	1.35µM*	0.631µM*	u	14.1µM*	0.562µM*	11.2µM*
CC(=O)c1ccc(NC(=O)CN2C(=O)CCc3ccccc32)cc1	6.01µM*	x	x	x	x	x
COc1ccccc1/C=C\C=N\NC(=O)CCn1nnc2ccccc21	-17.8%	-2.9%	-3.2%	9.7%	7.6%	0.7%
CCn1c(-c2ccccc2)csc1=Nc1ccc(S(=O)(=O)O)cc1	3.79µM*	u	-0.4%	-18.5%	u	4.7%
Clc1ccc(CSc2nc3ncccc3[nH]2)cc1	6.01µM*	x	x	12.6µM*	x	x
CN(C)S(=O)(=O)c1cccc(-n2sc3ccccc3c2=O)c1	10.7µM*	u	1.4%	8.1%	10.5%	-6.6%
SMILES	FLuc modulator	Rab9 prom act	ELG1 genotox	SMN2 splice up	NPC1 promoter act	KinaseGlo FLuc
Cc1oc(-c2ccccc2)cc1C(=O)Nc1ccccc1	-16.1%	-1.3%	-0.6%	29.5%	10.3%	-2.8%
O=C1/C(=C/c2ccc(O)cc2)SC(=S)N1CC1CCCO1 (configuration not stated)	u	22.9%	0.6%	x	-4.6%	x
Cc1c(C)c2c(c(C)c1O)CCC(C)(COc1ccc(Cc3sc(=O)[nH]c3O)cc1)O2 (configuration not stated)	x	x	x	x	x	2.4%[39.9 µM]
O=C(Nc1nc2ccccc2[nH]1)c1cccc(Br)c1	2.39µM*	3.55µM*	2.06µM*	x	u	x
Cc1cc(C)c2nc(N(CCCN(C)C)C(=O)C3=COCCO3)sc2c1	2.8%	3.0%	10.7%	x	-5.3%	x
O=C(Nc1nc2c(F)cc(F)cc2s1)c1ccc([N+](=O)[O-])o1	16.9µM*	1.58µM*	-0.9%	x	2.24µM*	x
COc1ccccc1-c1cc(C(=O)N2CCN(c3ccc(F)cc3)CC2)no1	-16.9%	-0.8%	-4.0%	-18.1%	0.8%	1.5%
COc1ccc(-c2cn[nH]c2C)cc1	-8.6%	-3.1%	-7.3%	x	4.9%	x
CCN(CC)C(=S)SCC(=O)c1ccc(F)cc1	15.1µM*	2.51µM*	u	17.8µM*	2.51µM*	-4.1%
Cc1ccc(C(=O)NCC(c2cccnc2)N2CCc3ccccc3C2)cc1C (configuration not stated)	2.69µM*	x	x	x	x	x
Cn1cc(CNC(=O)c2cnn3c2NC(=C2CC2)C=C3C(F)F)cn1	-0.1%	x	x	x	x	x
O=C1c2ccccc2NC(c2cnc3ccccc3n2)N1O (configuration not stated)	2.39µM*	0.891µM*	u	11.2µM*	1.26µM*	-16.9%
Cc1cccc(-c2cc(N)n(-c3ccccc3)n2)c1	4.26µM*	0.794µM*	u	11.2µM*	1.26µM*	-23.7%
O=C(Nc1nc2ccccc2[nH]1)c1cccc(F)c1	3.01µM*	u	2.91µM*	x	u	x
